Test results from PubChem BioAssay (NCI).
About 83,000 compounds went through this panel and 20% of them were active in at least one assay; those are over-represented in the sample as a whole.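 Single-dose data. Exposure time 48 hours. Values below 10 considered active.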 Values without a mark were called inactive. Active and inactive are the calls of the source.

Tests used:
Assay in all cases: NCI-60 one-dose screen, 48 h (100 = growth as untreated, 0 = no growth, -100 = all killed)
DU-145 prostate = conditions: 10 µM unless noted
K-562 leukemia = conditions: 10 µM unless noted
MALME-3M melanoma = conditions: 10 µM unless noted
MDA-MB-231 breast = conditions: 10 µM unless noted
RXF 393 renal = conditions: 10 µM unless noted
SF-268 CNS = conditions: 10 µM unless noted
SF-295 CNS = conditions: 10 µM unless noted
SF-539 CNS = conditions: 10 µM unless noted
UACC-257 melanoma = conditions: 10 µM unless noted
M14 melanoma = conditions: 10 µM unless noted
HCT-15 colon = conditions: 10 µM unless noted
SNB-75 CNS = conditions: 10 µM
SNB-19 CNS = conditions: 10 µM unless noted
U251 CNS = conditions: 10 µM unless noted
PC-3 prostate = conditions: 10 µM unless noted
SK-MEL-5 melanoma = conditions: 10 µM unless noted
UACC-62 melanoma = conditions: 10 µM unless noted
LOX IMVI melanoma = conditions: 10 µM unless noted
SK-MEL-28 melanoma = conditions: 10 µM unless noted

Row | Structure (SMILES) | growth (DU-145 prostate) | growth (K-562 leukemia) | growth (MALME-3M melanoma) | growth (MDA-MB-231 breast) | growth (RXF 393 renal) | growth (SF-268 CNS) | growth (SF-295 CNS) | growth (SF-539 CNS) | growth (UACC-257 melanoma) | growth (M14 melanoma) | growth (HCT-15 colon) | growth (SNB-75 CNS) | growth (SNB-19 CNS) | growth (U251 CNS) | growth (PC-3 prostate) | growth (SK-MEL-5 melanoma) | growth (UACC-62 melanoma) | growth (LOX IMVI melanoma) | growth (SK-MEL-28 melanoma)
1 | COc1ccc2c(c1)OC1=C(C(=O)OC1)C2c1cc(OC)c2c(c1)OCO2 (stereo unspecified) | -17.9% (active) | 7.46% (active) | 51.2% | 9.12% (active) | 16.5% | 19.7% | 9.01% (active) | 1.82% (active) | 67.8% | 7.05% (active) | 19.2% | 36.5% | 29% | 19.9% | 22% | -54.3% (active) | 39.7% | 17.2% | 64.4%
2 | C=C(C)[C@@H]1C[C@@H]2Cc3ccc(Cl)c(C)c3N1O2 | 97.3% | 91.3% | 120% | 91.5% | 99.4% | 96.8% | 95.4% | 90.8% | 90% | 105% | 93% | 93% | 103% | 92.6% | 87.9% | 89.1% | 93.4% | 98.8% | 107%
3 | CN(C)CCN1C(=O)c2ccc3c4c(ccc(c24)C1=O)C(=O)N(CCN=C=S)C3=O | -97.1% (active) | -29.7% (active) | -63.7% (active) | -84.5% (active) | -98.5% (active) | -89% (active) | -71.7% (active) | -81.7% (active) | -95.3% (active) | -77.5% (active) | -78.2% (active) | -75.3% (active) | -92.3% (active) | -95.7% (active) | -80.3% (active) | -98.8% (active) | -92.5% (active) | -82.3% (active) | -87.7% (active)
4 | C=C[C@@H]1C[C@@H]2Cc3c(C)cc(C)cc3N1O2 | 108% | 89.8% | 77% | 113% | 98.3% | 93% | 92.1% | 96.6% | 101% | 104% | 101% | 95.4% | 113% | 90.2% | 93% | 103% | 96% | 88.4% | 101%
5 | O=C(Oc1ccccc1[N+](=O)[O-])C1CCCN1C(=O)OCc1ccccc1 (stereo unspecified) | 111% | 94.6% | 112% | 103% | 96% | 108% | 117% | 97.2% | 94.2% | 93% | 101% | 99% | 103% | 96.8% | 97.3% | 101% | 109% | 84.2% | 102%
6 | CC(C)(C)OC(=O)NC(CSCc1ccccc1)C(=O)ON1C(=O)CCC1=O (stereo unspecified) | 112% | 100% | 101% | 111% | 124% | 102% | 124% | 99.5% | 99.8% | 104% | 103% | 105% | 106% | 105% | 91.3% | 114% | 112% | 104% | 120%
7 | CC1(c2ccc(Cl)cc2)OC(=O)CC(=O)O1 | 108% | 113% | 89% | 98.2% | 113% | 100% | 120% | 102% | 109% | 101% | 102% | 99% | 97% | 102% | 101% | 110% | 102% | 106% | 112%
8 | N#C/C(=C1C=C/C(=N/O)C(Cl)=C/1)c1ccc(Cl)cc1 | 35.5% | 42.6% | 112% | 61.4% | 81.9% | 54.5% | 141% | 18.8% | 76.2% | 85.1% | 83% | 89% | 93.6% | 46.4% | 22.2% | 93.5% | 58.3% | 7.65% (active) | 101%
9 | NC(N)=Nc1nc2ccccc2o1 | 89.3% | 104% | 119% | 103% | 114% | 88.4% | 112% | 96.2% | 121% | 80% | 105% | 111% | 99.7% | 101% | 57.6% | 93.8% | 104% | 95.5% | 95.5%
10 | COc1ccc2c(c1)[nH]c(=O)c1c3cc(C)c(C)cc3cn21 | -68% (active) | 35.9% | 15.6% | -35.7% (active) | -48.6% (active) | -3.98% (active) | -51.7% (active) | 8.86% (active) | 66.8% | -33.5% (active) | -87.5% (active) | 84.8% | 25.6% | -97.1% (active) | -54.9% (active) | 10.3% | 42.5% | -99.2% (active) | -7.4% (active)
11 | COc1ccc2[nH]c(=O)c3c4ccccc4cn3c2c1 | 11.3% | 4.25% (active) | 12.6% | 28.5% | -25.2% (active) | 1.5% (active) | -2.6% (active) | 9.14% (active) | 51.3% | 23.9% | 9.19% (active) | 56.5% | 27.9% | 9.8% (active) | 7.65% (active) | 35.1% | 28.2% | 4.23% (active) | 54.7%
12 | O=C1C(Cl)=C(Nc2ccccn2)C(=O)c2ccccc21 | -10.9% (active) | 29.6% | -16.4% (active) | 62.1% | 95.3% | 58.8% | 82.9% | 25.4% | -10% (active) | 89.5% | 43.5% | 62.1% | 93.2% | 42.2% | 63.6% | -84.2% (active) | 1.2% (active) | 14.5% | 34.8%
13 | COc1ccc2c(c1)[nH]c(=O)c1c3cc(OC)ccc3cn21 | 0.89% (active) | 25.6% | 60.4% | 0.629% (active) | -39.9% (active) | -3.31% (active) | -18% (active) | 7.14% (active) | 72.5% | 25.4% | 4.49% (active) | 74.8% | 25.8% | -47.6% (active) | 0.628% (active) | 5.31% (active) | 41.9% | -76.9% (active) | 62.3%
14 | COc1ccc(CNCCCN2C(=O)c3ccc4c5c(ccc(c35)C2=O)C(=O)N(CCCNCCCCNCCCN)C4=O)c(OC)c1OC | 36.9% | 6.82% (active) | -72.5% (active) | 28% | 7.45% (active) | 17% | 31.4% | 1.73% (active) | -83.3% (active) | 5.46% (active) | 19.7% | -26.8% (active) | 28% | -6.34% (active) | 15.3% |  | 1.36% (active) | 6.59% (active) | 29%
15 | CCOC(=O)C1=C(C)NC(C)=C(C(=O)OCC)C1(C)C | 123% | 89.9% | 111% | 98.8% | 98.1% | 110% | 117% | 91.7% | 96.3% | 109% | 101% | 87.3% | 98.1% | 107% | 98.2% | 97.7% | 98.7% | 104% | 102%
16 | COc1ccc(/C=C(\C#N)c2cc(OC)c3c(c2)OCO3)cc1 | -12.7% (active) | 9.08% (active) | 54.2% | 10.4% | 21.4% | 26.9% | 4.91% (active) | 4.3% (active) | 84% | 12.1% | 15.7% | 39.8% | 37.8% | 20.8% | 23% | -58.9% (active) | 39.3% | 19.2% | 67.8%
17 | CNc1ccc(Br)c2c1C(=O)c1ccccc1C2=O | 121% | 94.9% | 117% | 103% | 122% | 115% | 110% | 103% | 121% | 118% | 98.2% | 96.7% | 110% | 103% | 94.5% |  | 95.8% | 102% | 115%
